# Records with an inconclusive call do not appear. Unmarked numbers belong to inactive results. The source made the active and inactive calls. Calls come from the whole dose curve; as a rule, active = well fitted inhibition curve with a large enough effect; inconclusive = small, poorly fitted or top-dose-only effect; inactive = flat fitted curve, though single readings scatter.
# Tests used:
# Experiment in all cases: Cytotoxic Profiling of Annotated Libraries Using Quantitative High-Throughput Screening (AID 1296008); note: nearly all actives have a fitted effect of over 60% in size
# Conditions in all cases: Five cell lines viability, CellTiter-Glo ATP luminescence, 48-72 h; max response: active compounds read low
# [1] = system: HEK293
# Method in brief: (§1)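 Cells exposed to compounds for 48 or 72 hr at 37 degrees Celsius. Viability read as ATP-coupled luminescence with CellTiter-Glo after 10 min at room temperature.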
# [2] = system: HaCat
# Method in brief: as §1
# [3] = system: KB-3-1
# Method in brief: as §1
# % is set by controls: 0 for no effect and ±100 for the full control effect; potency is the fitted concentration of half-maximal effect.
smiles,measurement,setting,value
CO[C@H]1/C=C/C=C/C=C/C[C@H](OC(=O)[C@@H](C)NC(=O)C2CCCCC2)[C@H](C)[C@@H](O)/C(C)=C/CCc2cc(O)cc(c2)NC(=O)C1,Potency,[1],343 nM (active)
same,Potency,[2],1090 nM (active)
same,Potency,[3],544 nM (active)
CCC1=CC2CN(C1)Cc1c([nH]c3ccccc13)[C@@](C(=O)OC)(c1cc3c(cc1OC)N(C)[C@H]1[C@@](O)(C(=O)OC)[C@H](OC(C)=O)[C@]4(CC)C=CCN5CC[C@]31[C@@H]54)C2 (some centres undefined),Potency,[1],100 nM (active)
same,outcome,[2],inactive
same,Potency,[3],35.5 nM (active)
COc1ccccc1NC(=O)OCC1CCN(C(=O)OC(C)(C)C)CC1,max response,[1],-0.473%
same,max response,[2],2.46%
same,max response,[3],-8.5%
N#Cc1ccc2[nH]cc(CCCCN3CCN(c4ccc5oc(C(N)=O)cc5c4)CC3)c2c1,Potency,[1],8200 nM (active)
same,max response,[2],-11.5%
same,max response,[3],-15.8%
COCCOc1cnc2ccn([C@H](C)c3nnc4c(F)cc(-c5cnn(C)c5)cn34)c(=O)c2c1,max response,[1],1.47%
same,max response,[2],4.9%
same,max response,[3],1.49%
C=C(C)C(=O)OC1CC2(C)OC(=CC2=O)C(=C)CC2OC(=O)C(COC)C12 (centres undefined),Potency,[1],7180 nM (active)
same,max response,[2],-21.9%
same,max response,[3],-15.6%
Nc1ccc(/C=C/C(=O)NCc2cc3cc(-c4ccc(C(=O)N5CCC(F)(F)CC5)cc4)cc(-c4ccc(F)cc4)c3o2)cn1,Potency,[1],580 nM (active)
same,Potency,[2],5170 nM (active)
same,Potency,[3],920 nM (active)
COc1cccc(-c2cc(NCc3ccc4c(c3)OCO4)nc(N)n2)c1,Potency,[1],184 nM (active)
same,max response,[2],-46.3%
same,Potency,[3],231 nM (active)
COc1cc(-c2ncn(/C=C\C(=O)OC(C)C)n2)cc(C(F)(F)F)c1,Potency,[1],259 nM (active)
same,Potency,[2],2060 nM (active)
same,Potency,[3],1840 nM (active)
CNS(=O)(=O)c1ccccc1Nc1nc(Nc2ccc(N3CCN(C)CC3)cc2OC)ncc1Cl,Potency,[1],1300 nM (active)
same,Potency,[2],2590 nM (active)
same,Potency,[3],920 nM (active)
Cc1ccc(C(=O)Nc2noc3ccccc23)cc1,Potency,[1],18400 nM (active)
same,max response,[2],-29.9%
same,outcome,[3],inactive
COc1cc(O)cc(C)c1C(=O)O[C@@H]1[C@H](O)[C@@H](CO)O[C@H]1n1ccc(=O)[nH]c1=O,Potency,[1],5630 nM (active)
same,max response,[2],-4.84%
same,max response,[3],-16.4%
CC(=O)SCC(=O)c1ccc(NS(=O)(=O)c2ccc(OCCCN(C)C)cc2)nc1,Potency,[1],7310 nM (active)
same,Potency,[2],14600 nM (active)
same,Potency,[3],8200 nM (active)
Cc1csc(NC(=O)c2ccc(COc3cccc(Cl)c3)o2)n1,max response,[1],-17.1%
same,max response,[2],2.26%
same,max response,[3],-1.89%
CC[C@]1(O)CC2CN(CCc3c([nH]c4ccccc34)[C@@](C(=O)OC)(c3cc4c(cc3OC)N(C)[C@H]3[C@@](O)(C(=O)OC)[C@H](OC(C)=O)[C@]5(CC)C=CCN6CC[C@]43[C@@H]65)C2)C1 (some centres undefined),Potency,[1],65.1 nM (active)
same,max response,[2],4.47%
same,Potency,[3],36.6 nM (active)
O=C(Cc1ccc(-c2ccccc2)cc1)NC1CCC1,max response,[1],2.52%
same,max response,[2],-21.1%
same,max response,[3],4.19%
CN1CCC(Nc2nc(Nc3ccc(Oc4ccccc4)cc3)c3c(=O)[nH]cc(Br)c3n2)CC1,Potency,[1],2310 nM (active)
same,Potency,[2],4110 nM (active)
same,Potency,[3],5800 nM (active)
COC(=O)Cc1cc2c(c([N+](=O)[O-])c1)N(C(=O)CC[C@H](N)C(=O)O)CC2,max response,[1],-4.25%
same,max response,[2],-29.1%
same,max response,[3],7.29%
C=C(C)C(=O)O[C@H]1C[C@@](C)(O)C(=O)CC(O)/C(C)=C\[C@H]2OC(=O)C(=C)[C@H]12 (some centres undefined),Potency,[1],5080 nM (active)
same,max response,[2],-1.1%
same,outcome,[3],inactive
O=C(O)[C@@H]1C[C@H]2C[C@@H](CCc3nn[nH]n3)CC[C@H]2CN1,max response,[1],1.79%
same,max response,[2],2.14%
same,outcome,[3],inactive
COc1ncc(Nc2ncc([C@H](C)N3CCN(S(C)(=O)=O)CC3)cc2-c2nc(C)nc(N)n2)cc1F,Potency,[1],517 nM (active)
same,Potency,[2],146 nM (active)
same,Potency,[3],6510 nM (active)
Cc1cc2c(F)c(Oc3ncnn4cc(OCC(C)O)c(C)c34)ccc2[nH]1 (centres undefined),Potency,[1],5800 nM (active)
same,max response,[2],-0.656%
same,max response,[3],-12.6%
COc1ccc(C(=O)C2CCN(CC(=O)N(Cc3nc4c(c(=O)[nH]3)COCC4)CC3CC3)CC2)cc1,max response,[1],-4.04%
same,max response,[2],-5.45%
same,max response,[3],9.05%

# From PubChem BioAssay (NCATS)
